The record followed here is PubChem BioAssay (NCATS).

Assay [1] is described as follows: Cellular Toxicity (caspase-3) Jurkat (AID 655).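 Note: cells exposed to compound for 16 h at 37 °C before reading.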 Note: potency is the fitted concentration of half-maximal effect. The note with it: Jurkat caspase-3 activation, luminescence; caspase-3 activation: at 92.2 µM (top of the series), DMSO = 0%, tamoxifen = 100%. In outline:
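5000 Jurkat cells/well; compound 16 hr, 37 °C; Caspase-Glo 3/7 added, 20 min RT; luminescence read. Norm: DMSO = 0%, tamoxifen 100 uM = 100%. AC50, Hill model.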

Assay [2] is described as follows: Cellular Toxicity (caspase-3) SHSY5Y (AID 657). Note: potency is the fitted concentration of half-maximal effect. In short, it runs like this: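 qHTS, SH-SY5Y, 1500 cells/well, 5 h pre-incubation 37 °C; compound 16 h 37 °C; Caspase-Glo 3/7 1 h RT; luminescence. Norm.: DMSO = 0, 10 uM staurosporine = 100%. Hill fit → AC50.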
The nature of assay [3]: Cellular Toxicity (caspase-3) BJ (AID 658).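 Note: 0% = DMSO basal and 100% = 10 µM staurosporine.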 In outline:
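BJ human foreskin fibroblasts, 1000 cells/well, treated 16 hours at 37 °C in complete medium; caspase 3/7 activity by Caspase-Glo luminescence after 1 hr at room temperature. Normalized to DMSO and 10 uM staurosporine; AC50 from Hill fits.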

The nature of assay [4]: Cellular Toxicity (caspase-3) MRC-5 (AID 659).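 Note: 0% = DMSO basal and 100% = 10 µM staurosporine.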 In short, it runs like this: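 MRC-5 human normal lung fibroblasts, 1500 cells/well, treated 16 h at 37 °C in complete medium. Caspase 3/7 measured by Caspase-Glo luminescence after 1 h at room temperature. Normalized to DMSO and 10 uM staurosporine; AC50 from Hill fit.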
Assay [5] in a line: Cellular Toxicity (caspase-3) SK-N-SH (AID 661).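 Note: 0% = DMSO basal and 100% = 10 µM staurosporine.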 In short, it runs like this:
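Caspase 3/7 activation is measured as a luminescence increase from aminoluciferin released by substrate cleavage in SK-N-SH cells after 16 hr compound treatment; values are AC50 from concentration-response curves.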

The target in assay [6] is 3',5'-cyclic-AMP phosphodiesterase 4B (Homo sapiens) (UniProt Q07343). The assay is described as follows: qHTS Assay for Inhibitors of PDE-IV (AID 607; active = well fitted activation curve with a large enough effect in the main read-out, with a control signal flat, not every such curve was filed as active; note: % of control where 0% means no effect). In outline:
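The readout is membrane depolarisation from a cAMP-sensing CNG channel, detected with a potential dye at ex 535/em 590. Cells were HEK293-derived (endogenous PDE-IV) at 1000 cells/well, titrated up to 22.9 uM final.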
(In general: Quantitative high-throughput screening tests each substance at several concentrations.)

Assay [7] is described as follows: Cellular Toxicity (caspase-3) HepG2 (AID 654).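 For caspase-3 activation: cells exposed to compound for 16 hours before reading; 0% = DMSO alone and 100% = caspase signal from 100 µM tamoxifen.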 Note: potency is the fitted concentration of half-maximal effect. In outline: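 qHTS, HepG2, 1500 cells/well, complete medium; cpd 16 h 37 °C; Caspase-Glo 3/7, 20 min RT; lum. Norm: DMSO vs 100 uM tamoxifen; AC50 Hill fit.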
Assay [8] is described as follows: Cellular Toxicity (caspase-3) HUV-EC-C (AID 656). In outline: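 qHTS; HUV-EC-C, 1000 cells/well; 5 hr settle, 16 hr cmpd, 37°C; Caspase-Glo 3/7, 20 min RT; luminescence. Norm: DMSO = 0%, tamoxifen 100 uM = 100%. Hill-fit AC50.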
Assay [9] in a line: Cellular Toxicity (caspase-3) H-4-II-E (AID 663).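 Note: cells exposed to compound for 16 hr before readout.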 The note with it: H-4-II-E rat hepatoma, scaled: DMSO 0%, 100 µM tamoxifen 100%; at 92.2 µM (top of the series). In outline:
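Rat hepatoma H-4-II-E cells (1500/well) plated 5 hr, then exposed to compound titrations for 16 hr at 37 °C. Caspase-Glo 3/7 luminescence read after 20 min at RT; data normalized to DMSO and 100 uM tamoxifen, AC50 from Hill fits.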

Assay [10] in a line: Cellular Toxicity (caspase-3) Hek293 (AID 664).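 Note: cells exposed to compound for 16 h at 37 °C before readout.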 In outline: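 Activation of caspase-3/7 is measured as increased luminescence from cleaved peptide-aminoluciferin substrate in HEK293 cells treated 16 hours at 37 °C. AC50 values come from Hill-equation fits of concentration-response data.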

Where “and” joins values, the source holds several entries; their conditions need not be identical. Equal entries are not always repeated. Values without a mark were called inactive. Results filed as inconclusive are left out. Calls of active or inactive are those of the source. Unless noted, calls come from the whole dose curve; as a rule, active = well fitted curve in the direction sought with a large enough effect; inconclusive = small, poorly fitted or top-dose-only effect, or another doubt; inactive = no such curve, though single readings can be large; an effect the other way counts as inactive or inconclusive.

Sequence of 3',5'-cyclic-AMP phosphodiesterase 4B (Homo sapiens) (Q07343 whole entry, looked up): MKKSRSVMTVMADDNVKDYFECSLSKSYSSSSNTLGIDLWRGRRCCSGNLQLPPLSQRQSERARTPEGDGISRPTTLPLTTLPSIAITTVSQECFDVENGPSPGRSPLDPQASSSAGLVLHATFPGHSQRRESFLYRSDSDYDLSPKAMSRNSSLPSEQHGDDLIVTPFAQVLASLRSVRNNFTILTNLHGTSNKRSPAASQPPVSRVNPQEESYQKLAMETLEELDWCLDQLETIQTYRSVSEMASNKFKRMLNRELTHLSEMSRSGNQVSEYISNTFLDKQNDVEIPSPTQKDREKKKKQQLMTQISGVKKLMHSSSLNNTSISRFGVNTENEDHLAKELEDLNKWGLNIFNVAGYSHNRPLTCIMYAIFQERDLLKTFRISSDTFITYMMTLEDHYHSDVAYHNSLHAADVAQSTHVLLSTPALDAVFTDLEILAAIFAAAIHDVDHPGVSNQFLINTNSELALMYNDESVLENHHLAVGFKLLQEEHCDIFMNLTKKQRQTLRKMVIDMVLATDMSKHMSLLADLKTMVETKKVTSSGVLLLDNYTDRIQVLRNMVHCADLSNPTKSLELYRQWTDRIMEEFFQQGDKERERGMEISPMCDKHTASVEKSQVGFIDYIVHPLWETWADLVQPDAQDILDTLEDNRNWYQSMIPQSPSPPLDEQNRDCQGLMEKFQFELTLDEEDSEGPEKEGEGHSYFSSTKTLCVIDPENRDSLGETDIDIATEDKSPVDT

For `Clc1ccc(COC(Cn2ccnc2)c2ccc(Cl)cc2Cl)cc1` (stereo not drawn), the caspase-3 activation in [1] is 99.7% (active). Also, in assay [2], the Potency result is “inactive”. In addition, the outcome in assay [3], in assay [4] and in assay [5] was inactive.

As for `NN=C(N)N`, in assay [6], the result was inactive.

Turning to `CCCN1CCC[C@@H]2Cc3nc(N)ncc3C[C@H]21`, the call in assay [6] was inactive.

In the case of `c1ccc(C2CC2)c(OCC2=NCCN2)c1`, the compound was classed as inactive in assay [6].

In the case of `COc1ccccc1N1CCNCC1`, in assay [6], the compound was called inactive.

For the compound `Cc1cccc(C)c1NC1=NCCCS1`, the compound was called inactive in [6].

As for `C#CCN(C)[C@H](C)Cc1ccccc1`, in [6], the compound was classed as inactive.

In the case of `N[C@@H]1C[C@H]1c1ccccc1`, the call in [6] was inactive.

For the compound `NCC1(CC(=O)O)CCCCC1`, the compound was called inactive in assay [6].

`Cc1ncc(CNC(=O)N(CCCl)N=O)c(N)n1`: the compound was called inactive in assay [6].

Regarding `N#CC(C#N)=Cc1ccc(O)c(O)c1`, in assay [6], the call was inactive.

In the case of `CCCN1CCC[C@@H]2Cc3[nH]ncc3C[C@H]21`, the result in assay [6] was inactive.

Regarding `NP(N)(=O)NC(=O)c1ccc(F)cc1`, the compound was classed as inactive in assay [6].

`CNCC(O)c1ccc(O)cc1` (stereo not drawn): the Potency result in [7] and in [2] was “inactive” in each case. Moreover, the caspase-3 activation in [1] was 2.25%; in [9], -0.124%. Moreover, the compound was called inactive in [8], in assay [3], in assay [4], in assay [5] and in assay [10].

For `O=[N+]([O-])c1cc([As](=O)(O)O)ccc1O`, the compound was called inactive in assay [6].

In the case of `Nc1ccncc1`, in assay [6], the result was inactive.

As for `CCCC(C)(COC(N)=O)COC(=O)NC(C)C` (stereo not drawn), the Potency entry in assay [7] and in assay [2] was “inactive” each time. Also, the results for the caspase-3 activation in [1] and in assay [9] were 1.39% and 0.766%, respectively. The outcome in [8], in assay [3], in [4], in assay [5] and in assay [10] was inactive.

For `O=c1[nH]c2ccccc2n1CCCN1CCC(n2c(=O)[nH]c3cc(Cl)ccc32)CC1`, the result in assay [6] was inactive.

Take `Oc1cccc2cccnc12`: the call in assay [6], in assay [8], in [3], in assay [4], in assay [5] and in [10] was inactive. For the same compound, the Potency entry in [7] and in [2] was “inactive” in each case. For the same compound, the caspase-3 activation in assay [1] was 7.85% and 22.6%; in [9] it was 5.58% and 5.31%.

Turning to `CCN(CC)C(=O)N[C@@H]1C=C2c3cccc4[nH]cc(c34)C[C@@H]2N(C)C1`, in assay [6], the compound was called inactive.

Regarding `N[C@@H](Cc1ccc(N(CCCl)CCCl)cc1)C(=O)O`, the Potency in [7] was 31.6 µM (active); in assay [1] it was 25.1 µM (active); in assay [2], 2.51 µM (active). In addition, the outcome in assay [8], in [3], in [4] and in [10] was inactive. Also, the caspase-3 activation in assay [9] was 116% (active).

On to `Clc1cccc(N2CCNCC2)c1`, for which the result in [6] was inactive.

With `C[C@]12C/C(=C/O)C(=O)C[C@@H]1CC[C@@H]1[C@@H]2CC[C@@]2(C)[C@H]1CC[C@]2(C)O`, in assay [1], the caspase-3 activation was 15%. The outcome in assay [8], in assay [3], in [4] and in assay [5] was inactive. In addition, in [2], the Potency entry was “inactive”.

Consider `NCC(O)c1ccc(O)cc1` (stereo not drawn), for which the Potency entry in assay [7] and in [2] was “inactive” in each case. Further, the caspase-3 activation in assay [1] is -0.0147%; in assay [9], -0.161%. The call in assay [8], in [3], in assay [4], in assay [5] and in assay [10] was inactive.
